Laboratory results reported in PubChem BioAssay (Tox21).
Records with an inconclusive call do not appear. Where a call stands in place of a potency, no number is given. Unmarked numbers belong to inactive results. Calls of active or inactive are those of the source. Calls follow the shape of the dose curve; as a rule, active = well fitted curve in the direction sought with a large enough effect in the repeat runs; inconclusive = weak or mixed curves; inactive = no such curve, though single readings can be large; an effect the other way counts as inactive or inconclusive.

How the values were obtained:
[1] = qHTS assay to identify small molecule antagonists of the retinoid acid receptor (RAR) signaling pathway - cell viability counter screen (AID 1159551); also: nearly all actives have a fitted effect of over 35% in size
How it was run: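 Cytotoxicity counter screen in C3RL4 cells: 6 h compound exposure with 1 uM retinol (final), viability from cellular ATP by luminescence.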

[2] = qHTS assay to identify small molecule antagonists of the retinoic acid receptor (RAR) signaling pathway (AID 1159552; also: nearly all actives have a fitted effect of over 50% in size)
How it was run: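 Luminescence from a RARE luciferase reporter in C3RL4 cells served as read-out. Cells received compounds together with 1 uM final retinol and incubated 6 hr at 37 C before detection reagent was added for 30 min at room temperature.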

[3] = qHTS assay to identify small molecule agonists of the retinoic acid receptor (RAR) signaling pathway (AID 1159553); also: potency is read from the fitted curve at half-maximal effect
How it was run: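 Agonist activity was scored in C3RL4 cells bearing a retinoic acid response element luciferase construct. Cells were treated with compounds for 6 hr at 37 C, and luciferase signal was measured as luminescence.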

[4] = qHTS assay to identify small molecule antagonists of the estrogen related receptor (ERR) signaling pathway from Tox21 library - cell viability counter screen (AID 1224834); also: nearly all actives have a fitted effect of over 30% in size; also: potency is read from the fitted curve at half-maximal effect
How it was run: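 Cytotoxicity of test substances is gauged in the same ERR cells used for the antagonist screen, after 17.5 h of compound treatment at 37 C, by CellTiter-Fluor fluorescence measured after 30 min.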

O=C(c1ccc(Cl)cc1)c1ccc(Cl)cc1
outcome [1]: inactive | outcome [2]: inactive | Potency [3]: inactive | Potency [4]: inactive

CC(=O)Oc1cccc2c1C(=O)c1c(OC(C)=O)cc(C(=O)O)cc1C2=O
outcome [1]: inactive | outcome [2]: inactive | Potency [3]: inactive | Potency [4]: 29.8 µM (active)

CC(C)C[C@H](NC(=O)[C@H](Cc1ccccc1)NC(=O)c1cnccn1)B(O)O
outcome [1]: inactive | outcome [2]: inactive | Potency [3]: 0.0094 µM (active) | Potency [4]: 0.0841 µM (active)

CCOc1cc(OCC)c(C(C)=O)cc1OCC
outcome [1]: inactive | outcome [2]: inactive | Potency [3]: inactive | Potency [4]: 30.1 µM (active)

CCC(C)C1N=C(C)C(C)S1 (stereo not drawn)
outcome [1]: inactive | outcome [2]: inactive | Potency [3]: inactive | Potency [4]: inactive

Cc1ccc(Cl)c(OCC(O)CNC(C)(C)C)c1 (stereo not drawn)
outcome [1]: inactive | outcome [2]: inactive | Potency [3]: inactive | Potency [4]: inactive

C=CC(=O)NC(C)(C)C
outcome [1]: inactive | outcome [2]: inactive | Potency [3]: inactive | Potency [4]: inactive

Cc1c(Cl)cccc1[N+](=O)[O-]
outcome [1]: inactive | outcome [2]: inactive | Potency [3]: inactive | Potency [4]: inactive

CCCCOC(=O)C(C)Oc1ccc(Oc2ccc(C(F)(F)F)cn2)cc1 (stereo not drawn)
outcome [1]: inactive | outcome [2]: inactive | Potency [3]: inactive | Potency [4]: inactive

Cc1ccccc1CCO
outcome [1]: inactive | outcome [2]: inactive | Potency [3]: inactive | Potency [4]: inactive

O=C(O)c1cc(C(=O)O)cc([N+](=O)[O-])c1
outcome [1]: inactive | outcome [2]: inactive | Potency [3]: inactive | Potency [4]: inactive

CCCCCCOC(=O)c1ccccc1
outcome [1]: inactive | outcome [2]: inactive | Potency [3]: inactive | Potency [4]: inactive

CC(=O)CC/C=C(\C)CC/C=C(\C)CC/C=C(\C)CCC=C(C)C
outcome [1]: inactive | outcome [2]: inactive | Potency [3]: inactive | Potency [4]: inactive

CCCCCCCCCCCC(=O)OCC
outcome [1]: inactive | outcome [2]: inactive | Potency [3]: inactive | Potency [4]: inactive

OCC(O)c1ccccc1 (stereo not drawn)
outcome [1]: inactive | outcome [2]: inactive | Potency [3]: inactive | Potency [4]: inactive

Cc1c(-c2cccnc2)c2ccccc2n1CCCCC(=O)O
outcome [1]: inactive | outcome [2]: inactive | Potency [3]: 43.3 µM (active) | Potency [4]: inactive

CC(=O)Nc1cccc(N)c1
outcome [1]: inactive | outcome [2]: inactive | Potency [3]: inactive | Potency [4]: inactive

CC(C(=O)O)c1ccc2c(c1)Cc1cccnc1O2 (stereo not drawn)
outcome [1]: inactive | outcome [2]: inactive | Potency [3]: inactive | Potency [4]: inactive

O=C(O)c1ccc(O)c(O)c1
outcome [1]: inactive | outcome [2]: inactive | Potency [3]: inactive | Potency [4]: inactive

CCOC(OCC)OCC
outcome [1]: inactive | outcome [2]: inactive | Potency [3]: inactive | Potency [4]: inactive

C=CCCC
outcome [1]: inactive | outcome [2]: inactive | Potency [3]: inactive | Potency [4]: inactive

O=C(Nc1ccc2c(c1)Cc1ccccc1-2)C(F)(F)F
outcome [1]: inactive | outcome [2]: inactive | Potency [3]: 6.86 µM (active) | Potency [4]: inactive

COC=O
activity change, negative = cytotoxicity [1]: 0.256% [at 8.39 µM] | activity, negative = inhibition [2]: -0.361% [at 8.39 µM] | activation [3]: 3.97% [at 8.36 µM] | viability change, negative = cytotoxic [4]: 0.652% [at 8.39 µM]

COC(=O)c1cc(Cl)ccc1[N+](=O)[O-]
outcome [1]: inactive | outcome [2]: inactive | Potency [3]: inactive | Potency [4]: inactive

CCCC(=O)OCCC(C)C
outcome [1]: inactive | outcome [2]: inactive | Potency [3]: inactive | Potency [4]: inactive

CCN(CC)CC(=O)OCC(=O)[C@@]1(O)CC[C@H]2[C@@H]3CCC4=CC(=O)CC[C@]4(C)[C@H]3[C@@H](O)C[C@@]21C
outcome [1]: inactive | outcome [2]: inactive | Potency [3]: inactive | Potency [4]: inactive

CCCCCCCCCCCCSCCOCCO
outcome [1]: inactive | outcome [2]: inactive | Potency [3]: inactive | Potency [4]: inactive

CC(CC(C#N)(c1ccccc1)C(C)C)N(C)C (stereo not drawn)
outcome [1]: inactive | outcome [2]: inactive | Potency [3]: inactive | Potency [4]: inactive

CCOc1ccccc1O
outcome [1]: inactive | outcome [2]: inactive | Potency [3]: inactive | Potency [4]: inactive

CCOC(=O)CC(O)(CC(=O)OCC)C(=O)OCC
outcome [1]: inactive | outcome [2]: inactive | Potency [3]: inactive | Potency [4]: inactive

O=C(O)c1ccccc1[N+](=O)[O-]
outcome [1]: inactive | outcome [2]: inactive | Potency [3]: inactive | Potency [4]: inactive

c1ccc(-c2ccc(-c3ccccc3)cc2)cc1
activity change, negative = cytotoxicity [1]: 4.6% [at 19 µM] | activity, negative = inhibition [2]: 100% [at 19 µM] | Potency [3]: 0.996 µM (active) | viability change, negative = cytotoxic [4]: 0.464% [at 19 µM]

COc1ccc(CN(CCN(C)C)c2ncccn2)cc1
outcome [1]: inactive | outcome [2]: inactive | Potency [3]: inactive | Potency [4]: inactive

CCC1=C(C)CN(C(=O)NCCc2ccc(S(=O)(=O)NC(=O)NC3CCC(C)CC3)cc2)C1=O (stereo not drawn)
outcome [1]: inactive | outcome [2]: inactive | Potency [3]: inactive | Potency [4]: inactive

CCCOC(C)=O
outcome [1]: inactive | outcome [2]: inactive | Potency [3]: inactive | Potency [4]: inactive

CC(C)(C)c1ccc(CCC=O)cc1
outcome [1]: inactive | outcome [2]: inactive | Potency [3]: inactive | Potency [4]: inactive

c1ccc(CCNc2nc(-c3ccccc3)cs2)cc1
outcome [1]: inactive | outcome [2]: inactive | Potency [3]: 2.11 µM (active) | Potency [4]: inactive

Clc1cc(Cl)c2c(c1)N=C1CCCCCN1C2
outcome [1]: inactive | outcome [2]: inactive | Potency [4]: inactive

Cc1c(Cl)cccc1Nc1ccccc1C(=O)O
outcome [1]: inactive | outcome [2]: inactive | Potency [3]: inactive | Potency [4]: inactive

O=C(O)COCC(=O)O
outcome [1]: inactive | outcome [2]: inactive | Potency [3]: inactive | Potency [4]: inactive

Oc1ccc(Oc2ccccc2)cc1
outcome [1]: inactive | outcome [2]: inactive | Potency [3]: inactive | Potency [4]: inactive
